JMJD2A Tudor = JMJD2A Tudor domain (human) inhibition; AlphaScreen JMJD2A-Tudor / H3K4me3 peptide binding; 4.4% of 390,000 active; Potency, µM (top dose mostly 114 µM), inactives show at the top dose activity change, negative = inhibition, most hits filed as inhibitors; note: potency is the fitted concentration of half-maximal effect; % is set by controls: 0 for no effect and ±100 for the full control effect; nearly all actives have a fitted effect of over 50% in size
PLK1 PBD block = inhibitors of human PLK1 polo-box domain binding. P53350. Potency, µM, for inactives: max response, negative = inhibition, usual class: inhibitors. AID 720504. Plk1 PBD binding of FITC phosphopeptide, fluorescence polarization. 2.8% of 360,000 active; note: potency is the fitted concentration of half-maximal effect; series mostly up to about 57 µM; % is set by controls: 0 for no effect and ±100 for the full control effect; nearly all actives have a fitted effect of over 65% in size
HP1b binding inh = blocks HP1-beta chromodomain binding to methylated histone tails; P83916; AlphaScreen HP1-beta / biotin-H3K9me3 peptide binding; Potency, µM (doses to about 114 µM), inactives show at the top dose activity change, negative = inhibition, most hits filed as inhibitors; 0.56% of 390,000 active; AID 540317; note: potency is the fitted concentration of half-maximal effect; nearly all actives have a fitted effect of over 70% in size
Target sequence (P83916 whole entry, looked up): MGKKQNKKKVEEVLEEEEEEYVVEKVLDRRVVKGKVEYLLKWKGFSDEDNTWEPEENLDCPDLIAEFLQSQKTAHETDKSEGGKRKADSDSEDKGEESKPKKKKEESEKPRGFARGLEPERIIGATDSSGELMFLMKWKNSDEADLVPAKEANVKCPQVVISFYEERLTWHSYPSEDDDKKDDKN
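HP1-beta protein (50 nM final) preincubated 30 min at room temperature with biotinylated H3(1-18)K9me3 peptide (50 nM) in PBS pH 7.4, 0.01% Tween-20, then compound added for 30 min. AlphaScreen streptavidin donor/nickel chelate acceptor beads (10 ug/mL final), 30 min dark, luminescence read.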
G9a block = G9a (human) methyltransferase inhibition; Q96KQ7; G9a H3K9 monomethylation, AlphaScreen, 2 h; Potency, µM (series often up to 102 µM), for inactives: top-dose activity, negative = inhibition, most hits filed as inhibitors; 8.8% of 350,000 active; AID 504332; note: potency is the fitted concentration of half-maximal effect; % is set by controls: 0 for no effect and ±100 for the full control effect; nearly all actives have a fitted effect of over 75% in size
Target sequence (Q96KQ7 913-1193 limits assumed): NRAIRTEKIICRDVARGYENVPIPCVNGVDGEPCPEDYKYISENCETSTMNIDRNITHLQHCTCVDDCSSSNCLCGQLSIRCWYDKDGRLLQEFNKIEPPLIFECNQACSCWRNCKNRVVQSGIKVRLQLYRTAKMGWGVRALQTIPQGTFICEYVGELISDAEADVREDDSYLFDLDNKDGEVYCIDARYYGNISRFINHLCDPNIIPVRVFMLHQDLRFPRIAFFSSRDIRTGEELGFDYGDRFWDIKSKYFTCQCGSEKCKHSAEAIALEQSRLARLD
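Signal arises when biotinylated H3K9 peptide, once monomethylated, bridges streptavidin donor and antibody-captured acceptor beads. Enzyme at 20 nM was preincubated 15 min with test compounds; peptide 500 nM and SAM 20 uM then reacted for 2 h.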
PI5P4K alpha inh = PI5P4K alpha (human) kinase inhibition; max response, %; AID 652105; PI5P4Kalpha enzyme, ADP-Glo luminescence, 60 min; hits give low values; P48426; 1.2% of 330,000 active; active = max response of -50% or lower; inconclusive = between -30% and -50%; inactive = -30% or higher; note: value at the top dose of about 77 µM; % is set by controls: 0 for no effect and ±100 for the full control effect
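Reactions run in 0.038 M HEPES pH 7.4, 0.28 mM EGTA, 0.1% CHAPS and 5% DMSO, with PI5P4Kalpha, substrate, compound and 5 microM ATP final, one hour at room temperature. Readout is ADP-Glo luminescence.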
BAZ2B block = inhibitors of human BAZ2B bromodomain | AlphaScreen BAZ2B-H3K14Ac peptide displacement | Potency, µM (doses to about 114 µM), for the others: at the top dose activity change, negative = inhibition, hits mostly inhibitors | 4.4% of 360,000 active | AID 504333; note: potency is the fitted concentration of half-maximal effect; % is set by controls: 0 for no effect and ±100 for the full control effect; nearly all actives have a fitted effect of over 60% in size
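AlphaScreen luminescence quantifies BAZ2B engagement of H3K14Ac peptide; the protein and biotinylated peptide are both at 50 nM final, buffer PBS pH 7.4 with 0.01% Tween-20, all steps at room temperature.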
* marks the source's active call; other numbers are inactive results; ? = inconclusive; . = not tested or not shown; ! = not active in a repeat; [ ] = another dose, or the depositor's remark. Sampled rows, rich in hits. Any-hit rate of the full collection: about 12%. Unless noted, calls come from the whole dose curve; as a rule, active = well fitted curve in the direction sought with a large enough effect; inconclusive = small, poorly fitted or top-dose-only effect, or another doubt; inactive = no such curve, though single readings can be large; an effect the other way counts as inactive or inconclusive.

SMILES	JMJD2A Tudor	PLK1 PBD block	HP1b binding inh	G9a block	PI5P4K alpha inh	BAZ2B block
Cc1ccc(C(=O)C2=C(O)C(=O)N(CC3CCCO3)C2c2ccccc2F)o1 (stereo unspecified)	-4.6%	-18.4%	1.7%	?	-0.5	-1.4%
CCCCCNC(=O)C(c1ccc(OC)cc1)n1c(=O)c(-c2ccco2)nc2ccccc21 (stereo unspecified)	.	-12.2%	.	.	-24.2	.
COc1cc2ccccc2cc1C(=O)N1CC(C)CC(C)C1 (stereo unspecified)	-8.7%	-2.5%	37.4%	15.8%	3.7	-12.1%
CCn1c(SCC(=O)Nc2nccs2)nnc1-c1ccc(C)cc1	-20.3%	-4.1%	21.6%	20.2%[59 µM]	.	1.7%
CCN1C(=O)/C(=C2\C=Cc3cc(C)ccc3N2CC)OC1=S	?	1.0%	?	?	-1.0	?
O=S(=O)(Nc1cc(S(=O)(=O)N2CCOCC2)ccc1Cl)c1ccccc1	-3.8%	-5.0%	33.6%	.	-2.1	.
Cc1cccc(-n2c(CNC(=O)c3ccc(S(=O)(=O)N4CCCCC4)cc3)n[nH]c2=S)c1	35.5µM*	-2.0%	28.1%	7.08µM*	-10.2	2.3%
CS(=O)(=O)C1=NN2C(=N)/C(=C\c3ccc(OC(=O)c4ccco4)cc3)C(=O)N=C2S1	-10.7%	?	26.2%	44.7µM*	0.3	50.1µM*
COc1ccc(NC(=O)CCn2cnnn2)cc1	-26.8%	.	39.0%	-21.2%[59 µM]	.	3.4%
c1ccc2[nH]c(CN3CCCCCC3)nc2c1	-15.9%	-5.0%	25.1%	28.2µM*	.	-15.1%
O=C(NCc1ccccc1)NCc1cccs1	-6.9%	0.9%	26.1%	.	0.6	-2.3%
Nn1c(-c2ccccc2)nc2cc(Cl)ccc2c1=O	-22.7%	-17.1%	45.9%	44.7µM*	2.4	4.2%
CCOc1ccccc1OCCN1CCC(Cc2ccccc2)CC1	44.7µM*	-1.4%	-12.6%	15.8µM*	-1.4	56.2µM*
O=C(O)/C(=C\c1ccco1)NC(=O)c1ccccc1	-4.8%	-16.0%	39.0%	-22.5%[59 µM]	-7.7	-29.5%
CSc1nc(C=Nc2ccccc2Cl)c(O)n1Cc1cccc(Cl)c1	79.4µM*	-16.2%	5.3%	.	5.9	-19.1%
CCCCCCCCCCCCCCCCOCC(CO)OC (stereo unspecified)	.	.	.	20.4%[59 µM]	.	.
CN1C(=O)N(CC(=O)N2CCN(c3ccccc3F)CC2)C(=O)C12CCCCC2	-21.2%	-6.4%	30.8%	-12.6%[12.7 µM]	0.3	5.5%
Cc1cc(C)cc(OCC(=O)OC(C)C(=O)Nc2c(C)n(C)n(-c3ccccc3)c2=O)c1 (stereo unspecified)	-8.3%	-1.9%	27.7%	?	1.2	10.1%
O=C(O)c1ccc2c(c1)C(=O)/C(=C\c1ccco1)C2=O	25.1µM*	8.44µM*	?	8.91µM*	-61.0*	35.5µM*
C#CCOCCOCCOCCNc1nc(N2CCN(C(=O)C([C@@H](C)CC)n3cc(C(N)Cc4ccc(O)cc4)nn3)CC2)nc(N2CCN(C(=O)[C@H](CCC(=O)O)n3cc(C(N)CO)nn3)CC2)n1 (stereo partly specified)	56.2µM*	-1.0%	22.3%	?	-0.2	50.1µM*
Nc1nnc(SCC(=O)OCC(=O)c2ccccc2Br)s1	-15.1%	-13.7%	29.0%	39.8µM*	-2.6	-7.0%
CSCCC(NC(=O)/C(=C/c1ccco1)NC(=O)c1ccco1)C(=O)O (stereo unspecified)	39.8µM*	-19.8%	15.8%	.	-3.0	.
CCC(C)[C@H](NC(=O)[C@@H]1Cc2c([nH]c3ccccc23)C2c3ccccc3C(=O)N21)C(=O)NCC1CCCO1 (stereo partly specified)	-19.7%	-11.2%	19.5%	?	-1.8	-32.1%
Brc1ccccc1OCCCCCN1CCOCC1	4.47µM*	-5.5%	?	39.8µM*	3.3	56.2µM*
CCOC(=O)C(Cc1ccc(NC(=O)/C(=C/c2ccccc2)NC(=O)c2ccccc2)cc1)N1C(=O)c2ccccc2C1=O (stereo unspecified)	-20.8%	-0.5%	9.8%	5.2%[59 µM]	-6.7	12.7%
SMILES	JMJD2A Tudor	PLK1 PBD block	HP1b binding inh	G9a block	PI5P4K alpha inh	BAZ2B block
Cc1nn(CCCC(=O)NCCc2ccc(Cl)cc2)c(=O)c2nn(-c3ccccc3)c(C)c12	-12.3%	-8.9%	57.8%	-4.6%	-2.6	2.4%
C/C(=N\O)C(=O)NCC1CCNCC1	-8.9%[11.4 µM]	26.7µM*	0.5%	?	-18.5	-7.1%
COc1cc2c3c(cccc3c1)C(=O)N(CCN1CCCC1)C2=O	.	-7.6%	.	.	3.7	.
CCOC(=O)N1CCN(C(=O)Cc2ccccc2[N+](=O)[O-])CC1	-12.6%	-13.1%	16.9%	25.3%	-1.6	-17.9%
CCC(C)[C@H]1CNCCN1CCc1cccc2ccccc12 (stereo partly specified)	56.2µM*	-18.6%	-0.4%	18.1%[2.33 µM]	-25.4	?
Nc1c2c(nc3ccc(Br)cc13)N(C1CCCCC1)CC2	.	.	.	3.55µM*	.	15.8µM*
Cn1cc(/C=C2\SC(=S)N(NC(=O)c3ccccc3)C2=O)c2ccccc21	1.7%	29.1%	5.1%	1.1%[59 µM]	-6.3	?
Cc1noc(NS(=O)(=O)c2ccc(NC(=O)c3ccc(Cl)c(S(=O)(=O)N(C)c4ccccc4)c3)cc2)c1C	?	?	-22.2%	50.1µM*	-15.5	44.7µM*
Cc1c(-n2c(O)c(C3=c4ccccc4=NC3=O)sc2=S)c(=O)n(-c2ccccc2)n1C	-6.2%	-5.8%	-11.6%	44.7µM*	-6.7	-31.4%
Cc1ccc(NC(=O)c2ccc(=O)n(CC(=O)Nc3cc(C)cc(C)c3)n2)cc1	-0.3%	.	36.0%	-6.6%[59 µM]	.	2.5%
Oc1c(Br)cc(Br)cc1CNc1ccc(F)cc1	?	-2.9%	-15.6%	44.7µM*	9.3	39.8µM*
O=C(CSc1ncn[nH]1)NCc1ccc(Cl)cc1	-14.1%	2.3%	-1.4%	24.4%	13.3	7.6%
CN=C(c1ccc(C)cc1)n1c(=S)nc(-c2ccc(C)cc2)n(C)c1=S	6.8%[11.4 µM]	-9.2%	?	39.8µM*	-1.5	-21.9%
CN1C2=CC=CC=CC2=[N+](C)C12C([N+](=O)[O-])=CC(=[N+]([O-])[O-])C=C2[N+](=O)[O-] (stereo unspecified)	-13.5%	-8.9%	0.4%	?	7.7	-35.6%
O=C(Cn1ccn(-c2ccc(F)cc2)c(=O)c1=O)Nc1ccccc1C(F)(F)F	-12.2%	.	26.6%	-5.5%[59 µM]	.	-4.7%
CCn1c(CC(=O)Nc2cccc(Cl)c2Cl)nnc1SCCOc1ccc(OC)cc1	?	-1.5%	25.8%	25.1µM*	.	-7.2%
CCOc1cc(-c2nc(C)c(C(C)=O)n2O)ccc1OCC(=O)Nc1ccc(F)cc1	-12.9%	-7.3%	24.7%	50.1µM*	1.9	-3.7%
